Source: PubChem (National Center for Advancing Translational Sciences (NCATS))
EPAC2 agonist – EPAC2 (human) agonism; EPAC2 activation, biochemical qHTS; response scale: 100% = 6.5 mM cAMP response; Potency, µM (series often up to 154 µM), for inactives: at the top dose activation, hits mostly activators; actives 0.079% (n = 360,000); AID 720711; Q8WZA2; also: potency is read from the fitted curve at half-maximal effect; nearly all actives have a fitted effect of over 50% in size
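Guanine nucleotide exchange by EPAC2 is measured as reduced fluorescence of BODIPY-GDP once it is released from 250 nM Rap1B. Plates are read kinetically for 30 min at room temperature; results are scaled to 6.5 mM cAMP.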
PTHR1 ag – activates the human parathyroid hormone receptor PTHR1; HEK293 GP2 PTHR1 cells, GloSensor cAMP luminescence, 1 h; Potency, µM (series often up to 115 µM), inactives show at the highest dose activation, hits mostly activators; actives 0.075% (n = 410,000); AID 743266; also: potency is read from the fitted curve at half-maximal effect; nearly all actives have a fitted effect of over 55% in size
Target sequence (Q03431 whole entry, looked up): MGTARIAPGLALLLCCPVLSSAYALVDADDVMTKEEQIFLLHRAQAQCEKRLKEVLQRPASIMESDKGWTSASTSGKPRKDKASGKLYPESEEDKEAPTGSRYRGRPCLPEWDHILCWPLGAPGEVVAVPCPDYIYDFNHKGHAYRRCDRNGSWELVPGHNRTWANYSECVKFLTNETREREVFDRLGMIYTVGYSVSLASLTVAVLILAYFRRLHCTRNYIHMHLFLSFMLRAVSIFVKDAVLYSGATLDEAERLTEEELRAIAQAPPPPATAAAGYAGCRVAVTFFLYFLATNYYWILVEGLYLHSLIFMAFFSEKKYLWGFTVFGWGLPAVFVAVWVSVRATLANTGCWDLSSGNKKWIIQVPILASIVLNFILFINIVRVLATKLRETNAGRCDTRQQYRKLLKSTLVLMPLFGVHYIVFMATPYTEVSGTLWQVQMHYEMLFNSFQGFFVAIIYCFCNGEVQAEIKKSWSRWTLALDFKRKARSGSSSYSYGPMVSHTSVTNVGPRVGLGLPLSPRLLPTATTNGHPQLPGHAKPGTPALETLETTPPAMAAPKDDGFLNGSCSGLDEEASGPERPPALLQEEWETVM
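HEK-293-derived GP2 cells expressing PTHR1 and a GloSensor cAMP reporter, 3,000/well, plated overnight, given luciferin plus IBMX (each 0.5 mM as added) for 1 h at 37 °C, then compound for 1 h at 37 °C. Luminescence was read after 15 min at room temperature.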
TSHR antag – human thyrotropin receptor antagonism | TSHR-expressing cells, TSH-stimulated cAMP HTRF, 2 h; active compounds read low | actives 0.2% (n = 330,000) | AID 504810 | activity change, negative = inhibition, % at 11.5 µM;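 active = activity change below a set negative limit, meaning inhibition stronger than a set level, cut at about -70% in these data; inconclusive = activity change between two set negative limits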; also: % is scaled to controls: 0 for no effect and ±100 for the full control effect
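Cell-based HTRF cAMP assay; TSHR cells + compound, TSH EC80 (4nM final), 2 h, 37 deg C. Lysis with anti-cAMP cryptate and cAMP-d2, 30 min RT, read 665/620 nm.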
EPAC1 ag – agonists of human EPAC1 | O95398 | EPAC1 agonist qHTS, biochemical assay; response scale: 100% = response to 6.5 mM cAMP | Potency, µM (top dose mostly 154 µM), for the others: at the top dose activation, hits mostly activators | actives 0.073% (n = 360,000) | AID 720707; also: potency is read from the fitted curve at half-maximal effect; nearly all actives have a fitted effect of over 60% in size
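Compounds were pinned as a concentration titration into mixtures of EPAC1 (100 nM), BODIPY-GDP-loaded Rap1B (250 nM) and GDP (50 uM). After 5 min at room temperature, fluorescence was followed for 30 min; activity was scaled to 6.5 mM cAMP.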
EPAC1 antagonist – blocks human EPAC1 exchange factor | EPAC1 GEF assay, Rap1b-BODIPY-GDP exchange fluorescence | Potency, µM (top dose mostly 115 µM), for inactives: top-dose activity change, negative = inhibition, usual class: inhibitors | O95398 | AID 720709 | actives 0.14% (n = 360,000);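 also: potency is read from the fitted curve at half-maximal effect; plate controls were vehicle for no effect and positive control for full effect; nearly all actives have a fitted effect of over 50% in size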
EPAC2 antag – antagonists of human EPAC2; Q8WZA2; EPAC2 GEF exchange of Rap1B-BODIPY-GDP, fluorescence; Potency, µM (titrated, usually from 114 µM), without a hit: top-dose activity, negative = inhibition, most hits filed as inhibitors; actives 0.18% (n = 360,000); AID 720708; also: potency is read from the fitted curve at half-maximal effect; % is scaled to controls: 0 for no effect and ±100 for the full control effect; nearly all actives have a fitted effect of over 45% in size
* marks the source's active call; other numbers are inactive results; i = inactive; ? = inconclusive; . = no result given; ! = not active in a repeat; [ ] = remark or other dose. Compounds with a hit are over-represented: about 0.5% of the library has one in this group of screens. Unless noted, calls follow the shape of the dose curve; as a rule, active = well fitted curve in the direction sought with a large enough effect; inconclusive = small, poorly fitted or top-dose-only effect, or another doubt; inactive = no such curve, though single readings can be large; an effect the other way counts as inactive or inconclusive.

SMILES | EPAC2 agonist | PTHR1 ag | TSHR antag | EPAC1 ag | EPAC1 antagonist | EPAC2 antag
O=C(O)/C=C\C(=O)Nc1ccccc1C#Cc1ccc(Br)cc1 | 9% | ? | -10 | 14% | -3% | 10µM*
N#C/C(=C(/O)C(Cl)(Cl)Cl)c1nc2ccccc2[nH]1 | -1% | -31% | -38 | -2% | -7% | 13µM*
Cc1ccc(NC(=O)c2cn3c4c(ccc(Cl)c4c2=O)OC(C)C3)c(C)c1 (stereo not drawn) | . | -6% | . | . | . | .
O=C(COC(=O)C1CC1)Nc1ccccc1Sc1ccccc1 | 14% | -18% | -3 | 11% | -12% | 56µM*
CN1CC=C2C(C#N)=C(N)C(C#N)(C#N)C(c3ccsc3)C2C1 (stereo not drawn) | ? | i | -31 | 63µM* | ? | -25%
O=C(Nc1c(-c2ccccc2)[nH][nH]c1=O)c1ccc2c(c1)OCO2 | 8% | -4% | . | 13% | -3% | -3%
CCC(C(=O)NC1CCCC1)N(Cc1ccco1)C(=O)CNS(=O)(=O)c1ccccc1 (stereo not drawn) | 8% | -14% | 11 | 12% | -28% | 0%
O=C(NC1(O)C(=O)c2ccccc2C1=O)c1ccc(C(F)(F)F)cc1 | 24% | i | 3 | 1% | 35µM* | ?
CC(C)C1Nc2ccc(C(=O)N3CCN(c4ccccn4)CC3)cc2NC1=O (stereo not drawn) | -1% | -9% | -113* | 2% | -10% | -6%
O=C(OCCN1C(=O)c2cccc3c(N4CCOCC4)ccc(c23)C1=O)c1ccc(Cl)cc1Cl | 4% | -3% | -33 | ? | 76% | 180%
Cc1[nH]c2ccc(C(=O)NCCCN3CCCCC3)cc2c1C | 2% | 18µM*! | -2 | -6% | 1% | 9%
Nn1cnnc1N/N=C/c1ccc(F)cc1 | -8% | -19% | 8 | -5% | -2% | 11%
Cc1[nH]c2ccc(C(=O)NCCN3CCCCCC3)cc2c1C | 11% | i | -9 | 9% | -6% | -4%
O=C1CNc2ccc(C(=O)N3CCN(c4ccccn4)CC3)cc2N1 | 8% | i | 1 | 14% | -13% | -1%
Cc1ccc2c(c1)C1C=CCC1C(C(=O)O)N2 (stereo not drawn) | . | . | -7 | . | . | .
Cc1ccc2nc3sc(C(=O)NCc4ccco4)c(N)c3cc2c1 | -8% | -6%[57.5 µM] | 4 | 100µM* | 105% | -8%[57.1 µM]
Cc1ccccc1-n1nnnc1SC1CCOC1=O (stereo not drawn) | -4% | -3%[57.5 µM] | -88* | 10% | -13% | -3%
COc1ccc(NS(=O)(=O)c2cccc(NC(=O)C3=NN(c4ccccc4)C(=O)CC3)c2)cc1 | 1% | -42% | -112* | -3% | -12% | -14%
CCCSC1=C(C#N)C(c2cccs2)C(C(=O)Nc2ccccc2)=C(C)N1 (stereo not drawn) | 5% | -11%[57.5 µM] | -79* | 10% | 1% | -9%
CN(C)C(CNC(=O)CNC(=O)Cc1cccc2ccccc12)c1ccccc1 (stereo not drawn) | -1% | i | -4 | 10% | 16% | -5%
CCOc1ccc(C(=O)NCCn2cc(SCC(=O)NCCc3ccc(OC)c(OC)c3)c3ccccc32)cc1 | . | -52% | . | . | . | .
O=c1cc(-c2ccc(O)cc2)oc2c1ccc1ccccc12 | -4% | 28% | -11 | -1% | 1% | 7%
CCC(Cc1ccccc1)NC(=O)Cn1ncc2c3ccccc3n(Cc3ccc(F)cc3)c2c1=O (stereo not drawn) | . | -17% | . | . | . | .
Cc1cccc(NC(=O)c2sc3nc4c(cc3c2N)CN(C(C)C)CC4)c1 | . | -91% | . | . | . | .
O=C(NCCCN1CCCCCC1)c1ccc(CS(=O)(=O)Cc2ccccc2F)o1 | -17% | -3%[57.5 µM] | -7 | 8% | -9% | 6%[57.1 µM]
SMILES | EPAC2 agonist | PTHR1 ag | TSHR antag | EPAC1 ag | EPAC1 antagonist | EPAC2 antag
O=C(c1cccc(Cl)c1)N1CCN(Cc2ccc3c(c2)OCO3)CC1 | 2% | i | -120* | 7% | 0% | 2%
COc1cc(N=C2C(=O)N3c4c(cccc42)C(C)=CC3(C)C)cc(OC)c1 | 3% | i | -3 | -2% | -11% | -2%
CCOc1ccc(CCNC(=O)c2ccc3c(=O)[nH]c4c(C(=O)NC(C)C)sc(=S)n4c3c2)cc1 | -9% | -41% | -85* | 2% | 1% | ?
COc1ccccc1N(CC(=O)Nc1cc(C)on1)S(=O)(=O)c1ccc(Cl)cc1 | 4µM* | -5%[57.5 µM] | 29 | -2% | -4% | -12%
CCOC(=O)c1c(-c2ccc(C)cc2)csc1NC(=O)c1cc(=O)c2cc(C)ccc2o1 | . | 4µM* | . | . | . | .
CC(C)OCCCn1c(=O)c2ccccc2n2c(CCC(=O)O)nnc12 | 11% | -10% | 5 | -2% | -8% | 5%
CNc1c(NC(=O)c2ccc3c(c2)OCO3)c(=O)oc2ccccc12 | -2% | ? | -136* | -4% | -2% | -9%
O=C1NC(=Nc2ccccc2)S/C1=C\C=C\c1ccco1 | 0% | -34% | 1 | -1% | ? | 4%
O=S(=O)(O)c1cc(Cl)cc(N=Nc2ccc(O)cc2O)c1O | 12% | -23% | . | 1% | -31% | ?
COc1cc(NS(=O)(=O)c2ccc(Nc3nc(-c4ccccc4)cs3)cc2)nc(OC)n1 | -1% | -15% | -20 | -2% | 79µM* | -6%
CC[C@@H](C(=O)[C@@H](C)[C@@H](O)[C@H](C)CCc1ccc(C)c(O)c1C(=O)O)[C@H]1O[C@](CC)([C@H]2CC[C@](O)(CC)[C@H](C)O2)C[C@@H]1C | -4% | -55% | -84* | -23% | ? | -9%
CC(C)(C)c1ccc(C(=O)NCC2CCCN2S(=O)(=O)c2ccccc2)cc1 (stereo not drawn) | -4% | -11% | -8 | 45µM* | ? | -25%
CN(C)c1ccc(NC(=S)c2ccc3ccccc3n2)cc1 | 7% | -1% | -91* | -11% | 12% | -4%
O=C1OC(c2ccc3ccccc3c2O)(c2ccc3ccccc3c2O)c2ccccc21 | 6% | -24% | . | -10% | 56µM* | 10%
CCS(=O)(=O)c1nc(S(=O)(=O)c2ccc(Cl)cc2)c(NCCCN2CCOCC2)s1 | 3% | -29% | -7 | 7% | -9% | -7%
CCCN(C(=O)c1cc2c(s1)-c1ccccc1SC2)c1ccccc1F | . | -8% | . | . | . | .
CNc1ccc2c3c(cccc13)C(=O)N(C)C2=O | ? | -29% | 0 | 100µM* | -23% | i
O=c1nc2s/c(=C\c3ccc(-c4ccccc4[N+](=O)[O-])o3)c(=O)n2nc1-c1ccccc1 | 71µM* | i | -16 | 112µM* | 61% | 25%
COc1ccc(OC)c(NC(=O)/C=C/c2ccc(S(=O)(=O)N3CCOCC3)cc2)c1 | 2% | i | -6 | -8% | 2% | 8%
Nc1c(C(=O)NCC2CCCO2)sc2nc3c(c(-c4ccco4)c12)CC/C3=C\c1ccco1 (stereo not drawn) | -11% | -16% | -9 | -5% | 20µM* | -2%
